High-throughput results (PubChem BioAssay)
GDH-TPI inh – GDH-TPI coupled enzyme inhibition counter-screen; GDH-TPI coupled enzyme counterscreen, NADH absorbance; inhibition, % at 4.8 µM; 1.2% of 360,000 active; in the data active means inhibition above about 30%;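 further: 0% = DMSO wells and 100% = wells lacking the enzyme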
PriA SSB inh – K. pneumoniae PriA-SSBct interaction inhibition. AlphaScreen SSBct-PriA binding, biotinylated peptide. inhibition, % at 33 µM. 0.6% of 430,000 active. AID 1272365; in the data active means inhibition mostly above about 37%, no sharp cut-off; inactive means mostly below about 20%;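 further: plate controls were negative control peptide for no effect and reference peptide for full effect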
Mtb FBA inh – inhibitors of M. tuberculosis fructose-bisphosphate aldolase; P9WQA3; purified M. tuberculosis FBA, fluorescence read-out; inhibition, % at 1 µM; 2.3% of 360,000 active; AID 588726; in the data active means inhibition above about 27%;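 further: 0% = vehicle and 100% = reference inhibitor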
Mtb UGM inh – Mtb UDP-galactopyranose mutase inhibition; 0.06% of 320,000 active; P9WIQ1; purified UGM, fluorescence polarization probe displacement; inhibition, % at 10 µM; AID 504406; in the data active means inhibition above about 10%, passing the limit was not always enough
Mtb bLac sens – beta-lactam sensitization of Mtb H37Rv. M. tuberculosis H37Rv growth with meropenem, percent inhibition. inhibition, % at 25 µM. 0.27% of 330,000 active; call rule not given here;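 further: growth measured after seven days incubation then overnight dye step; 0% = bacteria only wells and 100% = bacteria with antibiotic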
Rv3671c inh – inhibitors of M. tuberculosis serine protease Rv3671c; inhibition, % at 5.96 µM; AID 2606; P9WHR9; 0.048% of 320,000 active; in the data active means inhibition above about 38%;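 further: extracellular domain of Rv3671c used as enzyme; 0% = enzyme with DMSO and 100% = no enzyme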
Target sequence (P9WHR9 whole entry, looked up, the tested form may be a part): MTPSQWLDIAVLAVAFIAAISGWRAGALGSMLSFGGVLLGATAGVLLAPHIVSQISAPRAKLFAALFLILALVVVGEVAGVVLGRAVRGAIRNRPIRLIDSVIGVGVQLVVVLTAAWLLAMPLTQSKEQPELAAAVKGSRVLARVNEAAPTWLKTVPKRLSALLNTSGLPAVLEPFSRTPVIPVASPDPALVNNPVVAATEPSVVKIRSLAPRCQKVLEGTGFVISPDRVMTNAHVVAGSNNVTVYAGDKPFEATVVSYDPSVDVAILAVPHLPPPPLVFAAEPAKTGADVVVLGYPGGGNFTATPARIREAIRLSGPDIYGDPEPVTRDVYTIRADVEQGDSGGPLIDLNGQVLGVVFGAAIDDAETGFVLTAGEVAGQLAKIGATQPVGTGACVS
Starred values were filed as active, the others as inactive; ? = inconclusive; . = no result shown; + = active, no number. Hits are enriched below; roughly 3.2% of the tested compounds scored in any of these assays.

SMILES	GDH-TPI inh	PriA SSB inh	Mtb FBA inh	Mtb UGM inh	Mtb bLac sens	Rv3671c inh
CC(=O)COc1ccc2cc(-c3ccccc3)c(=O)oc2c1	40*	-4	+	1	-2	7
O=C(COc1ccccc1)N1CCC2(CC1)OCCS2	.	-15	.	.	.	.
Cc1ccc(N2C(=O)c3ccccc3C2C(=O)c2cc(C)ccc2O)cc1 (stereo not given)	4	-11	-7	0	-7	-4
Cc1ccc(-c2nonc2NC(=O)c2ccccc2F)cc1	.	-4	.	.	.	.
O=C(CCCN1C(=O)c2ccccc2C1=O)NC1CCCCCC1	3	-8	0	0	-7	3
COc1ccc(-n2c(=O)[nH]cc(C(=O)Nc3ccc4c(c3)OCCO4)c2=O)cc1OC	2	-9	0	2	2	-1
CC(=NNc1nc(-c2ccccc2O)nc2ccccc12)c1ccccc1	.	-18	.	.	.	.
COc1ccc(/C=N/NS(=O)(=O)c2ccc(C)cc2)cc1OC(=O)c1ccccc1	13	.	128*	1	-3	-29
COc1ccc(NC(=O)CSc2ccccc2)c([N+](=O)[O-])c1	0	26	-1	0	-2	0
COC(=O)c1ccc(Oc2c(C)oc3c(CN4CCCCC4)c(O)ccc3c2=O)cc1	.	-14	.	.	.	.
O=C(Nc1ccc2cn[nH]c2c1)c1ccc(N2CCOCC2)nn1	.	-21	.	.	.	.
COc1ccc(-c2c(C#Cc3ccsc3)c3cc(-c4ccc(C(N)=O)cc4)ccc3n2C)cc1	12	-7	3	3	-9	-9
O=C(NC[C@H](O)c1ccc(C(F)(F)F)cc1)C1CC1	.	-10	.	.	.	.
CC1(C)Cc2[nH]c(=O)c(C#N)cc2CS1	9	-5	11	-2	-18	-14
NC(=N\N=Cc1ccco1)/C(N)=N/N=Cc1ccco1	58*	.	-2	.	.	.
CSc1ncc(-c2ccc(C)cc2)n1-c1ccccc1C	.	58*	.	.	.	.
COc1cccc(-c2c(C(=O)N/N=C(\C)c3cccs3)nnn2-c2nonc2N)c1	31*	.	4	-1	-5	-11
CC(=NNc1ccnc2cc(Cl)ccc12)c1ccc(N)cc1	.	71*	.	.	.	.
CC1(C)CC(=O)C(C=Nc2ccc(F)c(F)c2)=C(O)C1	.	-14	.	.	.	.
CSc1ccccc1C(=O)Nc1nnc(Cc2cccs2)o1	.	45*	.	.	.	.
Cc1ccc(NC(=O)C(=O)NCc2ccc(/C=N/NC(=O)c3c(C)nc4ccccn34)o2)cc1	42*	.	-2	-4	?	-3
CCOc1ccccc1CNC(=O)c1ccc(Cn2c(=O)[nH]c3cc(OC)c(OC)cc3c2=O)cc1	.	-18	.	.	.	.
O=C1N=C(N2CCN(c3ccccc3)CC2)S/C1=C/c1ccco1	34*	6	-1	0	5	0
CCc1ccc(CN2CCC(C(=O)Nc3cccc(-c4nnc(C)s4)c3)CC2)o1	9	57*	6	4	?	-5
O=C(Nc1ccccc1-n1cccc1)c1cc2ccccc2oc1=O	.	7	.	.	.	.
SMILES	GDH-TPI inh	PriA SSB inh	Mtb FBA inh	Mtb UGM inh	Mtb bLac sens	Rv3671c inh
COc1ccc(-c2csc(/C(C#N)=C3\C=CC=CN3C)n2)cc1	.	142*	.	.	.	.
CCC(=O)Nc1nc(C)c(-c2csc(Nc3ccccn3)n2)s1	40*	10	5	0	-1	4
COC(=O)C1CSC(C(=O)OC)N1C(=O)Nc1ccc(Cl)c(Cl)c1 (stereo not given)	-3	1	0	4	-10	3
COc1ccc(NC(=O)c2ccc(Cl)c(S(=O)(=O)N3CCOCC3)c2)c(OC)c1	.	-20	.	.	.	.
CC(C)N1CCc2c(sc(N)c2C#N)C1	32*	6	22	3	-6	-15
COc1ccc(OC)c(C(=O)Nc2nc(-c3ccccn3)cs2)c1	.	-5	.	.	.	.
COCC(C)NC(=O)c1cc2cc(OC)ccc2[nH]1 (stereo not given)	4	5	46*	-1	-1	3
C/C(=N\NC(=O)c1nnn(-c2nonc2N)c1CN(C)c1ccccc1)c1ccccc1O	13	.	2	5	7	-1
N#Cc1c(N)n(-c2ccc(C(=O)O)cc2)c2nc3ccccc3nc12	20	2	+	1	1	-21
COC(=O)Cc1ccc(NC(=S)NCc2cccc(OC)c2)cc1	-1	-8	-1	0	-2	5
